Measured values from PubChem BioAssay (NCATS).
Inconclusive results are not listed. Where a call stands in place of a potency, no number is given. Values without a mark were called inactive. Active and inactive are the calls of the source. Calls come from the whole dose curve; as a rule, active = well fitted inhibition curve with a large enough effect; inconclusive = small, poorly fitted or top-dose-only effect; inactive = flat fitted curve, though single readings scatter.

The molecules below were run on DIV30 (assay: qHTS profiling for inhibitors of Plasmodium falciparum proliferation (AID 504749; note: nearly all actives have a fitted effect of over 60% in size)). Settings: P. falciparum in erythrocytes, SYBR Green DNA, 72 h; series mostly up to 28.7 µM.
Summary of the method: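 P. falciparum-infected erythrocytes (0.3% parasitemia, 2.5% hematocrit final) were exposed to compounds for 72 h at 37 C in 5% CO2, then lysed with SYBR Green buffer overnight at room temperature; parasite DNA fluorescence was normalized to artemisinin and DMSO controls.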
Potency is the fitted concentration of half-maximal effect.

Structure (SMILES) | Potency | activity, negative = inhibition
Cc1ncsc1CCCl | inactive | –
c1ccc2c(c1)sc1ccccc12 | inactive | –
CCOC(=O)CC(SP(=S)(OC)OC)C(=O)OCC (stereo not given) | inactive | –
CCCC(C)(COC(N)=O)COC(N)=O | inactive | –
O=C1Nc2ccc(Cl)cc2C(c2ccccc2)=NC1O (stereo not given) | inactive | –
CCCCC/C=C\C/C=C\C/C=C\C/C=C\CCCC(=O)NCC(=O)O | – | -7.28% [at 2.67 µM]
CNC(C)(C)Cc1ccccc1 | inactive | –
CCCCCCC(=O)CCCCCC/C=C/C[C@@H](O)[C@H](O)[C@@](N)(CO)C(=O)O | inactive | –
CN1C[C@H](C(=O)N[C@]2(C)O[C@@]3(O)[C@@H]4CCCN4C(=O)[C@H](Cc4ccccc4)N3C2=O)C=C2c3cccc4[nH]cc(c34)C[C@H]21 | 1690 nM (active) | –
CCC1(c2ccccc2)C(=O)N(COC)C(=O)N(COC)C1=O | inactive | –
NC(=O)CS(=O)C(c1ccccc1)c1ccccc1 (stereo not given) | inactive | –
O=c1[nH]oc2c1CCNC2 | inactive | –
COc1c2c(cc3c1OCO3)CCN(C)C2 | inactive | –
CCCCCCCCCC(=O)O[C@H]1CC[C@H]2[C@@H]3CCC4=CC(=O)CC[C@@H]4[C@H]3CC[C@]12C | inactive | –
COP(=S)(OC)Oc1ccc(SC)c(C)c1 | inactive | –
CCC(C)(C)c1ccc(O)cc1 | inactive | –
O=C(Nc1ccc(Br)cc1)c1cc(Br)cc(Br)c1O | inactive | –
Clc1ccc2c(c1)C(c1ccccc1)=NCc1nncn1-2 | inactive | –
C[C@]12CC[C@@H]3c4ccc(OC(=O)N(CCCl)CCCl)cc4CC[C@H]3[C@@H]1CC[C@@H]2O | inactive | –
CN1C(=O)CCS(=O)(=O)C1c1ccc(Cl)cc1 (stereo not given) | inactive | –
Nc1ccccc1C(=O)O | inactive | –
O=C(O)CCCc1ccc(N(CCCl)CCCl)cc1 | inactive | –
Nc1nc(N)nc(NC2CC2)n1 | inactive | –
O=c1oc2ccccc2c(O)c1Cc1c(O)c2ccccc2oc1=O | inactive | –
O=C1Nc2ccc(Cl)cc2C(c2ccccc2Cl)=NC1O (stereo not given) | inactive | –
O=C1c2ccccc2C(=O)C1C(=O)C(c1ccccc1)c1ccccc1 | inactive | –
CC(C)=CC1C(C(=O)OCN2C(=O)C3=C(CCCC3)C2=O)C1(C)C (stereo not given) | inactive | –
CN1C(=O)COc2c(C(=O)NC3CN4CCC3CC4)cc(Cl)cc21 (stereo not given) | inactive | –
CCC1(CC)C(=O)C=CNC1=O | inactive | –
NCCc1ccc(O)cc1 | inactive | –
